Test results reported in PubChem BioAssay (NCI).
This is part of a sample that, as a whole, favours compounds with a hit. Of some 83,000 tested, about 20% had one in any assay.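 Single-concentration screen, 48 h exposure, 96-well plates. Endpoint: percent growth. Below 10 = active.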 Activity calls are given as the source filed them.

test system: HL-60(TB) leukemia; assay: NCI-60 one-dose screen, 48 h (100 = growth as untreated, 0 = no growth, -100 = all killed); settings: 10 µM unless noted

Compound	growth
CCCC(=O)NC(c1cccnc1)c1cc(C)c2cccnc2c1O (centres undefined)	1.38% (active)
Cn1ccnc1C(=O)/C=C/c1ccc(NC(=O)Nc2ccc(F)cc2)cc1	7.58% (active)
Oc1[nH]c2ccc(Cl)cc2c1N=Nc1nc(N=Nc2c(O)[nH]c3ccc(Cl)cc23)nc(N2CCCCC2)n1	71.5% (inactive)
COc1ccc(-c2cc(-c3ccc(N4CCOCC4)cc3)n3c(n2)nc2ccccc23)cc1OC	71% (inactive)
N#Cc1c(-c2ccc(F)cc2)nc2c(C#N)c(Nc3ccccc3)nn2c1N	104% (inactive)
COc1ccc([C@H]2c3[nH]c4ccccc4c3C[C@H]3C(=O)N(C4CCN(Cc5c(Cl)cccc5Cl)CC4)CC(=O)N23)c(OC)c1	97% (inactive)
O=c1[nH]c2cc(Cl)ccc2n1C1CCN(c2ccc3nnc(Cl)n3n2)CC1	93.1% (inactive)
Clc1cccc(/C=N/Nc2nc(N/N=C/c3cccc(Cl)c3)nc(N3CCCCC3)n2)c1	97% (inactive)
CCN1CCN(c2ccc(NC(=O)Nc3ccc4c(ccn4-c4ccnc(C(=O)NC)c4)c3)cc2C(F)(F)F)CC1	96.6% (inactive)
Oc1ccc(-c2nc3ccc(/C(=N\N=C\c4ccc(Cl)cc4)c4ccccc4)cc3[nH]2)cc1	27.5% (inactive)
Cc1csc(/N=C(N)/N=C(\N)c2cccc(C#N)c2)n1	70.8% (inactive)
O=C(c1ccc(Cl)cc1)C1[C@H](c2ccc(Cl)cc2)[C@@H](c2ccccc2)NC12C(=O)Nc1ccccc12 (some centres undefined)	49.3% (inactive)
Brc1cc(-c2cc(-c3ccc4c(c3)OCCO4)[nH]n2)cs1	24% (inactive)
CCCC(=O)NC(c1ccc(N(CC)CC)cc1)c1cc(C)c2cccnc2c1O (centres undefined)	-25% (active)
COc1ccc(CC(C)=C(c2ccc(OCCN3CCCC3)cc2)c2ccc(OCCN3CCCC3)cc2)cc1	-64.2% (active)
Cc1cccc(NC(c2cc3cccc4ccc5cccc2c5c43)c2nnnn2C(C)(C)C)c1C (centres undefined)	91.9% (inactive)
COc1cccc(N2CCN(C3=C(Cl)C(=O)c4ncccc4C3=O)CC2)c1	9.82% (active)

Compound	growth
CCN(CC)c1ccc2cc(C(=O)NCCOCCOCCOCCn3cc(CCC(=O)Nc4ccc(C(=O)c5ccc(NC(=O)OC(C)(C)C)cc5)cc4)nn3)c(=O)oc2c1	37% (inactive)
Cn1c(SC(C(=O)Nc2ccc(F)cc2)c2ccccc2)nc2ccccc2c1=O (centres undefined)	103% (inactive)
NC(N)=Nc1ccc(Oc2cccc(NC(N)=Nc3ccc(Br)c(C(F)(F)F)c3)c2)cc1	17.6% (inactive)
O=C(O)c1ccc(-n2cc(CNc3cc(F)c(F)c(F)c3)c(-c3cccc(F)c3)n2)cc1	108% (inactive)
O=C(Nc1cccc(Cl)c1)Nc1nc2ccc([N+](=O)[O-])cc2o1	0.103% (active)
C#C[C@]1(O)CC[C@H]2[C@@H]3CC=C4c5sc(-c6ccccn6)nc5CC[C@]4(C)[C@H]3CC[C@@]21C	41.4% (inactive)
COc1ccc(-c2nc3cc(Cl)c(Cl)cc3n2CC(=O)N=Nc2c(O)[nH]c3ccc(Br)cc23)cc1	80.2% (inactive)
O=S(=O)(NCCCNc1nccc(-c2[nH]c(-c3ccccc3)nc2-c2ccc(F)c(O)c2)n1)c1cccc(F)c1	95.7% (inactive)
C=CCn1c(SCC(=O)Nc2ccc(C(=O)/C=C/c3cc(OC)c(OC)c(OC)c3)cc2)nnc1-c1c[nH]c2ccccc12	-15.1% (active)
CC(=O)C1=NN(c2ccc(Cl)cc2)C(=O)CN1C	105% (inactive)
CC(=C(c1ccc(OCCN(C)C)cc1)c1ccc(OCCN(C)C)cc1)c1ccc(Cl)cc1	-53.5% (active)
CCOC(=O)c1nn(-c2ccccc2)c(=O)c2c(N)c(C#N)c(-c3cccs3)cc12	113% (inactive)
O=C(Cn1cc(CN2C(=O)c3ccc([N+](=O)[O-])cc3C2=O)nn1)Nc1ccc(F)cc1Cl	99.2% (inactive)
COc1cc(O)c2c(c1)[C@H]1O[C@@H]1C[C@H](O)[C@H](O)C(=O)/C=C\C[C@H](C)OC2=O	0.185% (active)
O=C(c1ccc(O)cc1)[C@@H]1[C@@H]2CCCN2[C@@]2(C(=O)N(C(=O)c3ccc(F)cc3)c3ccccc32)[C@H]1c1ccc(F)cc1	78.6% (inactive)
CC1(C)C=Cc2cc(/C(N)=N/C(N)=N/c3nc4ccccc4s3)ccc2O1	72.9% (inactive)
Cc1nn(-c2ccccc2)c2ncnc(N/N=C/c3ccccc3)c12	91.5% (inactive)
